Assay in all cases: log2 ratio of Biotin-Ahx-Ub-VS probe labelling (fragment/DMSO); higher = less target engagement (more negative = stronger competition), active = hit call of the paper (q ≤ 0.05, log2 ratio ≤ -1)
Holding throughout (conditions): compound concentration: 200 uM; treatment time: 3 h

One assay concerns the target T1, USP19 (UniProt O94966).
T1 sequence (whole entry): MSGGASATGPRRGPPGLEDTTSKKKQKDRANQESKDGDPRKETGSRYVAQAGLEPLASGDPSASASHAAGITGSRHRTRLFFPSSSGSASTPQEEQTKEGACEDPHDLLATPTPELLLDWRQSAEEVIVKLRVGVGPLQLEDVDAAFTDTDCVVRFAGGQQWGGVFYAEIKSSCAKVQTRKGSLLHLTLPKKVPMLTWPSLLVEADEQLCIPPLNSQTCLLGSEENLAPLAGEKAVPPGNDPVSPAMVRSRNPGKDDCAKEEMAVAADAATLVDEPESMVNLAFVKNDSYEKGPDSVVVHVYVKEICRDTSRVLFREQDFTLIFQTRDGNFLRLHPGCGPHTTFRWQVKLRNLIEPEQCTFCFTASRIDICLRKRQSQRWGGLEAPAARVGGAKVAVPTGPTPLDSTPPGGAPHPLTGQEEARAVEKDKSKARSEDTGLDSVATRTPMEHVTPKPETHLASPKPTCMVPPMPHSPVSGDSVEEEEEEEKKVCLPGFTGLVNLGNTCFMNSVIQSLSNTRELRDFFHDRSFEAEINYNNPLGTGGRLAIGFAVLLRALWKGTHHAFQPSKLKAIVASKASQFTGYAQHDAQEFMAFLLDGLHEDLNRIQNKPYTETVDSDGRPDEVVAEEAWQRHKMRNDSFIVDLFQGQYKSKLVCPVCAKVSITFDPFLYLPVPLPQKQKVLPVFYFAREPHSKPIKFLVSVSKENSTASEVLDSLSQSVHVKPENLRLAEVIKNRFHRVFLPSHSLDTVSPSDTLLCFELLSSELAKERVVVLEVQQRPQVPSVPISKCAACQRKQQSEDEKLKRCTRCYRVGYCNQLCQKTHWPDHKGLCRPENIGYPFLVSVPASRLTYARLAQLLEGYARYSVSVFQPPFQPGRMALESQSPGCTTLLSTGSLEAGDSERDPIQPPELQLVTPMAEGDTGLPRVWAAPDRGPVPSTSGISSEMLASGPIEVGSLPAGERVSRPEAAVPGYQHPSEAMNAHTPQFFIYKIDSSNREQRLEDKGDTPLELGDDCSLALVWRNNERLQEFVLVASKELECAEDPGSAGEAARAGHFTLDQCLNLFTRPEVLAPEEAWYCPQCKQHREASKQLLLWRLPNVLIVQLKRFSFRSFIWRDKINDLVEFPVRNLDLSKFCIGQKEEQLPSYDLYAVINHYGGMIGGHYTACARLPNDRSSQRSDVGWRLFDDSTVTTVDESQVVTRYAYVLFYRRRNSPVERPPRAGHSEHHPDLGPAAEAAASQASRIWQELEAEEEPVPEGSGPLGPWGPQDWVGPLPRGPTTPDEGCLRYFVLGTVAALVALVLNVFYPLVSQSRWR
A digest of the protocol:
(§1)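 Labelled DUBs from HEK293T lysate were NeutrAvidin-enriched, digested with LysC and trypsin, and run by diaPASEF LC-MS/MS. Before that, each 495 µg sample in Tris/CHAPS/IGEPAL buffer with protease inhibitors was treated in triplicate with fragment at 200 µM or vehicle for 3 h, then with Biotin-Ahx-Ub-VS at 0.5 µM final for 1 h. Values are average log2 ratios of fragment over vehicle by unpaired t-test, based on global-median-normalised Spectronaut label-free quantities from proteins with ≥2 unique peptides.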

A further assay concerns the target T2, USP22 (UniProt Q9UPT9).
T2 sequence (whole entry): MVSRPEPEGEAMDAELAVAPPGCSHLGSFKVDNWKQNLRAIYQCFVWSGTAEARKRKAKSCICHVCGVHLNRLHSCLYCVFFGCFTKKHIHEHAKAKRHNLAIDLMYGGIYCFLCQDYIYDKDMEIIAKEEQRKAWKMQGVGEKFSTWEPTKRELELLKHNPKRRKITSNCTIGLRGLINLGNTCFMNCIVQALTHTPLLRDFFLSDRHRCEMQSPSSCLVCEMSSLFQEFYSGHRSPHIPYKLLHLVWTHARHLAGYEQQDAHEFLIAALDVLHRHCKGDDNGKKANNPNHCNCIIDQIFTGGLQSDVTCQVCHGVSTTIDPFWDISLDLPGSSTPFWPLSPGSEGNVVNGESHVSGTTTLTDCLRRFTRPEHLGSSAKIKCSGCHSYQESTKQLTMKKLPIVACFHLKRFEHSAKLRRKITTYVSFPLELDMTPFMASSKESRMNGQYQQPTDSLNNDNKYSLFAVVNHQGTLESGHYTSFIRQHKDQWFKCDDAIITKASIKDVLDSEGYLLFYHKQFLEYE
The method, boiled down: as §1

The target in a further assay is USP24 (UniProt Q9UPU5). The method, boiled down: as §1
Another assay addresses T3, USP25 (UniProt Q9UHP3).
T3 sequence (whole entry): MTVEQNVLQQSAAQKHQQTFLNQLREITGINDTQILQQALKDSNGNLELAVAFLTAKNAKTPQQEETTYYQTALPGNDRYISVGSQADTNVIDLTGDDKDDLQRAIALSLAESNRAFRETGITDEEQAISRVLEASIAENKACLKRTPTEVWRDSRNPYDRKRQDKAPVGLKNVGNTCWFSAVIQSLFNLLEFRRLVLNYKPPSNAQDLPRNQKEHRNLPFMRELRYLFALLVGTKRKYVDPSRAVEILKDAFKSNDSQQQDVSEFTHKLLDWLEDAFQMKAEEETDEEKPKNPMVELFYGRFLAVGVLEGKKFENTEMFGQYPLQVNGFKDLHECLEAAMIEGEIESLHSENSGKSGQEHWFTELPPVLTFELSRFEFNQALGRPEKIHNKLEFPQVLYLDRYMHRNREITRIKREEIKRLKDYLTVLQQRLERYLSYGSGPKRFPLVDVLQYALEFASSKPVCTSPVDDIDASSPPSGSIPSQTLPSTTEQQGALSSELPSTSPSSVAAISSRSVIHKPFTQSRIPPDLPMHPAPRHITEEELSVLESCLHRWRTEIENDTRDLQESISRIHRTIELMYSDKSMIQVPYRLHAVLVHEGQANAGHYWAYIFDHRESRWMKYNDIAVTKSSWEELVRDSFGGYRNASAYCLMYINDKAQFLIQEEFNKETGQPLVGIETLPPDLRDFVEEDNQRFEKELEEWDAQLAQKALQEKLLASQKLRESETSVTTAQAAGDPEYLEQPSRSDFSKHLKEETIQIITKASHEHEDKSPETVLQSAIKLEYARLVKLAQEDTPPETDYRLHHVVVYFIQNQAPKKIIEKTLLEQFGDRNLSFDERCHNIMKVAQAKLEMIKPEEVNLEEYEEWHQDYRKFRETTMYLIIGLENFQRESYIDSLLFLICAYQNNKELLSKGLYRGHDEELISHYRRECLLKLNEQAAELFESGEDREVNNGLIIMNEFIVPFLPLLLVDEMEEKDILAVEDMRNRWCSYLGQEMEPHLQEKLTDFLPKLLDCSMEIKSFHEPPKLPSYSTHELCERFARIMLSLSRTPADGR
A digest of the protocol:
as §1

For a further assay, the target named is T4, USP28 (UniProt Q96RU2).
T4 sequence (whole entry): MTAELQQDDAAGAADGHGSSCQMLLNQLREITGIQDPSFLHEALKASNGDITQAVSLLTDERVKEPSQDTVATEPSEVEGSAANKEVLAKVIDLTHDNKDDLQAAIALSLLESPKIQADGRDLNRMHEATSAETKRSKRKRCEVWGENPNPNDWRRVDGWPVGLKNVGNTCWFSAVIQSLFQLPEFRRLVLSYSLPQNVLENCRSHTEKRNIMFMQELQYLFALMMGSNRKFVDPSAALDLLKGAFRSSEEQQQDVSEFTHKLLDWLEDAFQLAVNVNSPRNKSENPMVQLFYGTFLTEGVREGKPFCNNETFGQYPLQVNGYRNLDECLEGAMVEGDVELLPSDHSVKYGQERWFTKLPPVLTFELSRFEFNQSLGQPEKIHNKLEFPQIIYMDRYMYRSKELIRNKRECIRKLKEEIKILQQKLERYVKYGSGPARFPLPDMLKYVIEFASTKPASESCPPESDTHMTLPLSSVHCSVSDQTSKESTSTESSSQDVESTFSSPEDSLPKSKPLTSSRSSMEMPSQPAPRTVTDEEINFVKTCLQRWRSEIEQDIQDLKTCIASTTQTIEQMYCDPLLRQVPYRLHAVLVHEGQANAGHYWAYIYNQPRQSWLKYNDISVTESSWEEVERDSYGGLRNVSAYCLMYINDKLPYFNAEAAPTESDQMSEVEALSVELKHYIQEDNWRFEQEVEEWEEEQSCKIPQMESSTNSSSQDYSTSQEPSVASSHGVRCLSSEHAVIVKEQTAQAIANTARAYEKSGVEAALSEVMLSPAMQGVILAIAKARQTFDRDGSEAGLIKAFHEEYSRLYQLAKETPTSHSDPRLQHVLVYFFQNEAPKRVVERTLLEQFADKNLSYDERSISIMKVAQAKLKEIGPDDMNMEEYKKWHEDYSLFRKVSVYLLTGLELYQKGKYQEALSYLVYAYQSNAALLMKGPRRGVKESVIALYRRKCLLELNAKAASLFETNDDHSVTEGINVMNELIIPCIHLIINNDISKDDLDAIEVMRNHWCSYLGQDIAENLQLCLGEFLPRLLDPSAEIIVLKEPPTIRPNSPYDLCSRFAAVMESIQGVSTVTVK
The method, boiled down:
as §1

Values without a mark were called inactive.

Sequence of USP24 (Q9UPU5 whole entry): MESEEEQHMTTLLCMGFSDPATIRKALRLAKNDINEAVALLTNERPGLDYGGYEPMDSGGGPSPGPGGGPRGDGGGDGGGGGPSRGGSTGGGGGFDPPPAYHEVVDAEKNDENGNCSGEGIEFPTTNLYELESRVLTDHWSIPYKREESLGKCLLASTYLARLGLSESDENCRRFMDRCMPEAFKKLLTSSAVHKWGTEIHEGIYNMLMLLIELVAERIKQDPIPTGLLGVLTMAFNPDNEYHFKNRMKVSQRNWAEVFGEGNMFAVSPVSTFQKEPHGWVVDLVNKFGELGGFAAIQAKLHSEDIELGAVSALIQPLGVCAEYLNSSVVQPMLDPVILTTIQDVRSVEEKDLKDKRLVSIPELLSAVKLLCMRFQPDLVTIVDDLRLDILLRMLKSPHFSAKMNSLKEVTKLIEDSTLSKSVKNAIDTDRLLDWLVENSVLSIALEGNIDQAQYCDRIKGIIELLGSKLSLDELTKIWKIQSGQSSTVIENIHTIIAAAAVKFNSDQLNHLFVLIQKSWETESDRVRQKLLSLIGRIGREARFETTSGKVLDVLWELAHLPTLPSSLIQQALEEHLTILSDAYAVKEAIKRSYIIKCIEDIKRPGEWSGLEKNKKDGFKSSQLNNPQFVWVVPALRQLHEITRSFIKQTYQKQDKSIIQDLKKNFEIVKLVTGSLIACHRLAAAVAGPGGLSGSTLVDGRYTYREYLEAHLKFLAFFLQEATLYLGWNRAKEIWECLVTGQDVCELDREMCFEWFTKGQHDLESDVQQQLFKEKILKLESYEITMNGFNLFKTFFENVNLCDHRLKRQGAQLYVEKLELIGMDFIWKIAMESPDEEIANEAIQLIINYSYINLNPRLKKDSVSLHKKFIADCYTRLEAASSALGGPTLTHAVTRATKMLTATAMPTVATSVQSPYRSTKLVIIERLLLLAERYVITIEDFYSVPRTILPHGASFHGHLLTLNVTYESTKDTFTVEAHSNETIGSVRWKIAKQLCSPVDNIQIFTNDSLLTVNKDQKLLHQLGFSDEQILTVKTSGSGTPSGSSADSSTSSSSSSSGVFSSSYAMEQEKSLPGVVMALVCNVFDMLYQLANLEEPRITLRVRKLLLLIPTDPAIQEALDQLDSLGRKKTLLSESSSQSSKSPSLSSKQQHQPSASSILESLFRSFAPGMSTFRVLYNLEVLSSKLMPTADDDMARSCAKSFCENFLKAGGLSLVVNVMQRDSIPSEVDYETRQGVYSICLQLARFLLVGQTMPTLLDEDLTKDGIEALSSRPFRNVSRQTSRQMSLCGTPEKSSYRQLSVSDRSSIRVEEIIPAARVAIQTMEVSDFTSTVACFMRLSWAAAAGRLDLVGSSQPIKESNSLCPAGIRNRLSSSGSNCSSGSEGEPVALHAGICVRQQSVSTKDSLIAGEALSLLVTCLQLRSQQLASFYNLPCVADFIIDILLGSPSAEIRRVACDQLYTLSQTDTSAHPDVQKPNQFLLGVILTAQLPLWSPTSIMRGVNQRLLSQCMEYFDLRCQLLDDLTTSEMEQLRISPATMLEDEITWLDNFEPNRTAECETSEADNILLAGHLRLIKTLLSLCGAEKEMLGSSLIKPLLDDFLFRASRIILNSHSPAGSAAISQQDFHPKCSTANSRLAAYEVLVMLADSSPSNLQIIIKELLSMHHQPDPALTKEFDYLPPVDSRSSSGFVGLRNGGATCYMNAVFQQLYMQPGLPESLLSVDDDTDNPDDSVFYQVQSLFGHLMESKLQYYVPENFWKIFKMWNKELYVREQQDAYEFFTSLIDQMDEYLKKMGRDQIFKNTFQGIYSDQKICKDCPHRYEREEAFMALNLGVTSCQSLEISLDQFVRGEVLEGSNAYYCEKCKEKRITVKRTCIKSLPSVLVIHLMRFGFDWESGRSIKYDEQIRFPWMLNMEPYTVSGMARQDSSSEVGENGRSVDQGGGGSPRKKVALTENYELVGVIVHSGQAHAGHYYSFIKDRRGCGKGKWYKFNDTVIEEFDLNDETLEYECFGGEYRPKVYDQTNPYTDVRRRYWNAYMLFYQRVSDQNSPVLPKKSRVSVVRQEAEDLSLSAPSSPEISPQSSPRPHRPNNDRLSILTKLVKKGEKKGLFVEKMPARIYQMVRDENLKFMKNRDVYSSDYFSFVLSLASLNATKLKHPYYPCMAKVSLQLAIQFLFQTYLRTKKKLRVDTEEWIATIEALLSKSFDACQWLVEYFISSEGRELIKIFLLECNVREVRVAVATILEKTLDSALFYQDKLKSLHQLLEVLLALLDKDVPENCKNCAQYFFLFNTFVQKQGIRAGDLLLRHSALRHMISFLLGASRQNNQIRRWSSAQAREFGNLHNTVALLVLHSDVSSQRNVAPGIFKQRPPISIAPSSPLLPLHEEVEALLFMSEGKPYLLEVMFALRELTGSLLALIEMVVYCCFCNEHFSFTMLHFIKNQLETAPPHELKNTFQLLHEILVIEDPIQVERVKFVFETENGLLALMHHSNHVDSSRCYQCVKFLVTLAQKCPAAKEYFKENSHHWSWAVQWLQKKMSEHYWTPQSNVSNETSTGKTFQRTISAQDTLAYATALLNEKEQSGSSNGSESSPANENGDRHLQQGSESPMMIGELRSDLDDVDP

For `O=C(CCl)Nc1ccc2c(c1)OC(F)(F)O2`, the “log2 ratio of Biotin-Ahx-Ub-VS probe labelling” value with USP19 is -0.102; with USP22 it was -0.358; with USP24, -1.19 (active); with USP25 it was -0.541; with USP28, -1.3 (active).

The values are drawn from the supplement of paper PMC11732987, “Enantioselective OTUD7B fragment discovery through chemoproteomics screening and high-throughput optimisation” (Communications Chemistry, 2025).
